The OligoGym collection

Molecular target: SIAE
Test: pooled miR-30 sensor sort-seq; sequence = guide strand
Conditions: shRNA
Also: reference of the scale not given here.

Sequence	sensor-assay potency score (higher = more potent)
TATCTGTAACACAGTCATCTGC	-0.344
TACAGAGCCAGACATCTCCAAA	-1.12
TAACACAGTCATCTGCATGTTA	-0.177
TATCTTGTTGTCCTTTTTCTGC	-1.26
TTAAATATCTGTAACACAGTCA	0.571
TTTAACTCGAACAACAGTTTGC	-0.109
TTATTTTCTCCAAAGTCTGTTG	-0.694
TTGATGTATGAAGCAAAGCGAA	-1.38
TTGAGGTCCAATTTGTCTGTAG	0.183

Molecular target: SIK3
Test: as above
Conditions: shRNA

Sequence	sensor-assay potency score (higher = more potent)
TTGAACTCTTACTGTCTTGGAA	-0.119
TACTTGAACTCTTACTGTCTTG	-0.689
TCTGTTTGAACTTCCGACGTGC	0.851
TTAATGACTGCAGTGTCTGTTC	-0.0807
TTCATAATTTGAACTTCCCGGA	-0.153
TAAATCACGATGAACAATGTTC	-0.457
TACATAAGCATCGTCGCTGTTC	-0.402
TTATCTATGATCTTGATAGCAA	-0.377
TTAGTTGTTGGCATTCAGCTAT	-0.107
TCTAACACCAACATATGGCGGA	0.184
TAGCTGAGCAGAATGTCTGTAA	-0.0523
TATGATCTTGATAGCAACCTTG	-0.675

Molecular target: SIPA1L2
Test: as above
Conditions: shRNA

Sequence	sensor-assay potency score (higher = more potent)
TAGCTTGTGCTTCTCTTCTTGT	-0.716
TAGCGCTTCACTTTCTCCCTGT	0.691
TTATACATCTCTTCCTCTGTGC	0.628
TAACAGTTCGAAGCTTTCGGAA	-0.928
TTGTCTTGTTTTTCCTTCCGAA	-0.306
TACAACATTCTTGGAATCCTTT	-0.254
TTGTTCATCAAGCTTGAGCAGC	-0.923
TACTTTTTGAACAGTGAGCTGA	0.29
TTGAACTTTGAAGAGGCTCTGC	0.37
TTGTCGAAGAATTAATTCCAGC	-1.01
TAATCTAATCCTGAGATGCGGA	-0.642
TTCAGCACAGTTGTCTACCGAG	-0.567

Molecular target: SIRPD
Test: as above
Conditions: shRNA

Sequence	sensor-assay potency score (higher = more potent)
TTAATTTCCGGTTTGGCCCTGT	0.897
ATTTATTGTACGATCAAGCTGG	0.545
TTACTCTGGGAAAGTTACCTTG	-0.709
TTTGTTATTTACTTGTACGTTC	0.326
TACAGTCTGTGACATCTCCGTT	-0.562
TACTCCTTGATAGCTCTTCCTT	-0.857
TTGGATTCTGCTCAGTAACAAA	-1.61
